Test results from PubChem BioAssay.
Active and inactive are the calls of the source. Unless noted, how the calls were made is not given here.

Columns and labels:
[1] = test system: XIP peptide (Xip251-270) binding; assay: small-molecule binders of XIP peptide, primary screen, biochemical, small-molecule microarray, fluorescence 635/667 nm, 0.1 µg/mL protein (AID 1182); details: fluorescent protein binding, 635 nm, higher = more signal, called active from +8 up or from −8 down
XIP peptide (Xip251-270) = assay: small-molecule binders of XIP peptide, primary screen, biochemical, small-molecule microarray, fluorescence 635/667 nm, 0.5 µg/mL protein (AID 1183); details: small-molecule microarray binding, fluorescence 635 nm; higher = more signal
[2] = Plasmodium falciparum growth inhibition, primary screen, strain 3D7, DAPI fluorescence, 100 nL (AID 1184);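 further: parasites grown inside human red blood cells in medium with human serum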; details: P. falciparum 3D7 growth, 3 d, higher = more signal
[3] = biological target: Homeobox protein Hox-A13 (Mus musculus) (UniProt Q62424); assay: inhibitors of HoxA13-DNA binding, primary screen, biochemical, fluorescence polarization, labeled oligonucleotide (AID 1185); details: 15 min, higher = more signal, called active from +8 up or from −8 down
Chain of Homeobox protein Hox-A13 (Mus musculus) (Q62424 whole entry, looked up): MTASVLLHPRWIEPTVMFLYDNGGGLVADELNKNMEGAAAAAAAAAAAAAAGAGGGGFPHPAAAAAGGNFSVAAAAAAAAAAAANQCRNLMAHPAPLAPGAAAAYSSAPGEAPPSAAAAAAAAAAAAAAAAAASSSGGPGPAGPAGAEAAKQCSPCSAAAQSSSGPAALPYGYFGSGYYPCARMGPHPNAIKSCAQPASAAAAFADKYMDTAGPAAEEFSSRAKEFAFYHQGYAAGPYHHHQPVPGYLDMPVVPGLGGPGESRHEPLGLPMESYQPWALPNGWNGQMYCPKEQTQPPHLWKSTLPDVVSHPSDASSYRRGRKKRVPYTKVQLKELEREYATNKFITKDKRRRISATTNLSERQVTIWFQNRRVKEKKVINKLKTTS

[4] = inhibitors of hydroxyurea-induced Chk1 phosphorylation, primary screen, imaging, HeLa, phospho-Chk1 antibody, percent positive cells (AID 1186); details: hydroxyurea-induced phospho-Chk1 immunofluorescence imaging, higher = more signal
[5] = inhibitors of hydroxyurea-induced Chk1 phosphorylation, primary screen, imaging, HeLa, phospho-Chk1 nuclear intensity (AID 1187); details: hydroxyurea-induced phospho-Chk1 immunofluorescence imaging, higher = more signal

Compound | composite z-score [1] | composite z-score (XIP peptide (Xip251-270)) | z-score [2] | z-score [3] | z-score [4] | z-score [5]
[N-]=[N+]=Nc1ccccc1[C@H]1OC(c2ccc(OCCCO)cc2)=N[C@@]1(CCS(=O)(=O)c1ccccc1)C(=O)O | 0.835 (inactive) | 0.824 | -1.46 | -4.02 (inactive) | 0.189 (inactive) | 0.222 (inactive)
Cc1ccc(S[C@]2(C(=O)NCC(C)C)CC(=O)N(Cc3ccccc3)[C@@H]2c2ccc(CO)cc2I)cc1 | 0.0656 (inactive) | 0.292 | -0.769 | -3.29 (inactive) | 0.292 (inactive) | 0.556 (inactive)
Cc1ccccc1C(O)C1C=CC2C(=O)N(C)C(=O)C2N1Nc1ccccc1 (stereo not drawn) | 0.381 (inactive) | 0.632 | 1.11 | -3.24 (inactive) | 0.251 (inactive) | -0.594 (inactive)
CC(C)(C)OC(=O)CC[C@]1(C(=O)N2CCCCC2)N=C(c2ccc(OCCCO)cc2)O[C@H]1c1ccccc1N=[N+]=[N-] | 0.282 (inactive) | 0.71 | -1.75 | -2.92 (inactive) | -0.0036 (inactive) | 0.212 (inactive)
O=C1O[C@@H](c2ccccc2)[C@@H](c2ccccc2)N2[C@@H](c3ccc(O)cc3)[C@]3(C(=O)Nc4ccc(C#CC5=CCCCC5)cc43)[C@@H](C(=O)O)[C@H]12 | 1.53 (inactive) | 0.327 | 0.202 | -5.46 (inactive) | -0.0372 (inactive) | 0.277 (inactive)
NCCCCCNC(=O)[C@H]1C[C@H]2C(=O)NCC(=O)N2[C@H]1c1cccc(OCCO)c1 | 0.228 (inactive) | 0.781 | 0.222 | -1.68 (inactive) | 0.0838 (inactive) | 0.179 (inactive)
CCOC(=O)[C@H]1C/C=C/C[C@H](C(=O)OCC)C(=O)O[C@H]2[C@@H](OC)O[C@H](CO)[C@@H](OC(=O)Nc3ccc4c(c3)OCO4)[C@@H]2OC1=O | 1.28 (inactive) | 0.832 | -1.95 | -2.27 (inactive) | -0.18 (inactive) | -0.0843 (inactive)
CC(C)Cc1ccc(CN2CC[C@@H](NS(=O)(=O)c3ccccc3)C2)cc1 | -0.479 (inactive) | 0.0054 | -0.438 | -4.79 (inactive) | -0.853 (inactive) | -1.1 (inactive)
CN(C)CCCCNC(=O)[C@H]1C[C@H]2C(=O)N[C@@H](Cc3ccccc3)C(=O)N2[C@H]1c1ccc(O)cc1 | 0.508 (inactive) | 0.0009 | -1.16 | -0.0255 (inactive) | -0.0685 (inactive) | -0.195 (inactive)
COc1ccc(C#Cc2ccc3c(c2)[C@]2(C(=O)N3)[C@H](C(=O)NC[C@H](O)c3ccccc3)[C@H]3C(=O)O[C@H](c4ccccc4)[C@H](c4ccccc4)N3[C@@H]2c2ccc(OCCO)cc2)cc1 | -0.0969 (inactive) | 0.715 | -1.06 | -0.878 (inactive) | 0.63 (inactive) | 0.886 (inactive)
Cc1ccc(S[C@]2(C(=O)NC3CC3)CC(=O)N(C3CCCCC3)[C@@H]2c2ccc(CO)cc2I)cc1 | 1.01 (inactive) | 0.784 | -1.34 | -4.11 (inactive) | -0.0105 (inactive) | 0.06 (inactive)
Cc1ccc(S[C@]2(C(=O)NCc3ccccc3)CC(=O)N(Cc3ccccc3)[C@@H]2c2ccc(CO)cc2)cc1 | 0.824 (inactive) | 0.849 | 0.101 | -2.39 (inactive) | -0.0397 (inactive) | 0.377 (inactive)
C=CC(COC(C)=O)NS(=O)(=O)c1ccc(Br)cc1 (stereo not drawn) | 0.264 (inactive) | 0.231 | 1.95 | -0.546 (inactive) | 0.363 (inactive) | 0.253 (inactive)
CC(C)C(O)C1C=CC2C(=O)N(c3ccccc3)C(=O)C2N1Nc1ccc(C#N)cc1 (stereo not drawn) | 0.613 (inactive) | 0.748 | 0.207 | -2.61 (inactive) | -0.877 (inactive) | -0.419 (inactive)
O=C1O[C@@H](c2ccccc2)[C@@H](c2ccccc2)N2[C@@H](c3ccc(OCCO)cc3)[C@]3(C(=O)Nc4ccc(C#CC5=CCCCC5)cc43)[C@@H](C(=O)O)[C@H]12 | 0.383 (inactive) | 0.504 | 0.287 | -3.99 (inactive) | 0.419 (inactive) | 0.542 (inactive)
COc1ccc(C(=O)Nc2cccc(CN3C(=O)[C@]4(O[C@H](CC(=O)N5CCC[C@H]5CO)[C@@H]([Si](C)(C)c5ccc(OC)cc5)[C@@H]4C)c4ccccc43)c2)cc1 | 1.64 (inactive) | 0.687 | -1.34 | -2.44 (inactive) | -0.0977 (inactive) | 0.131 (inactive)
CCOC(=O)C[C@H]1[C@H](OC(=O)c2ccc(-c3ccccc3)cc2)[C@@H](NC(=O)c2ccc3ccccc3c2)c2cc(OCCCO)ccc2N1C(=O)Cc1ccc(OC)cc1 | -0.341 (inactive) | -0.0332 | -0.884 | -1.89 (inactive) | -0.192 (inactive) | 0.0873 (inactive)
O=C1O[C@H](c2ccccc2)[C@H](c2ccccc2)N2[C@H]1[C@@H](C(=O)O)[C@]1(C(=O)Nc3ccc(C#CC4(O)CCCCCC4)cc31)[C@H]2c1ccc(OCCO)cc1 | 1.31 (inactive) | 0.599 | 0.362 | -6.3 (inactive) | -0.125 (inactive) | -0.198 (inactive)
C=C[C@@H](COC(C)=O)N(Cc1ccc([N+](=O)[O-])cc1)S(=O)(=O)c1ccc(Br)cc1 | 0.13 (inactive) | 0.656 | 0.242 | -3.25 (inactive) | -0.617 (inactive) | -0.411 (inactive)
Cc1ccc([C@H]2C(C(=O)O)=C[C@@H](C)N2S(=O)(=O)c2ccc(C)cc2)cc1 | 1.78 (inactive) | -0.43 | 0.159 | -3.09 (inactive) | 0.502 (inactive) | 0.176 (inactive)
CC(=O)NCCCC[C@@H]1NC(=O)[C@@H]2C[C@H](C(=O)NCCCCN(C)C)[C@H](c3ccc(O)cc3)N2C1=O | -0.308 (inactive) | -0.208 | 0.101 | -0.795 (inactive) | -0.396 (inactive) | -0.291 (inactive)
Cc1ccc(S[C@]2(C(=O)NCc3ccccc3)CC(=O)N(Cc3ccccc3Cl)[C@@H]2c2ccc(CO)cc2I)cc1 | 0.935 (inactive) | 0.348 | -0.496 | -1.91 (inactive) | 0.0452 (inactive) | 0.0687 (inactive)

Compound | composite z-score [1] | composite z-score (XIP peptide (Xip251-270)) | z-score [2] | z-score [3] | z-score [4] | z-score [5]
CC(=O)C1=CCC(c2ccccc2)N(S(=O)(=O)c2ccc(C)cc2)C1 (stereo not drawn) | 0.651 (inactive) | 0.473 | -1.33 | -3.89 (inactive) | 0.532 (inactive) | 0.216 (inactive)
C#CCN(C(/C=C/c1ccccc1)CO)C(C(=O)O)c1ccccc1 (stereo not drawn) | 0.194 (inactive) | -0.722 | -2.23 | 0.9 (inactive) | 0.301 (inactive) | 0.353 (inactive)
O=C1OCCC=C[C@H]2OC34C=CCN(Cc5ccccc5)C(=O)[C@H]3N(CCCO)C(=O)[C@@H]4C12 (stereo partly drawn) | 0.17 (inactive) | -0.461 | -2.21 | -4.21 (inactive) | -0.16 (inactive) | -0.035 (inactive)
CN(C)C(=O)[C@@]1(CCC(=O)OC(C)(C)C)N=C(c2ccc(OCCCO)cc2)O[C@H]1c1ccccc1 | 0.373 (inactive) | 0.909 | -1.8 | -5.79 (inactive) | 0.196 (inactive) | 0.0613 (inactive)
CCCCC(CC)C(O)C1C=CC2C(=O)N(c3ccccc3)C(=O)C2N1Nc1ccccc1 (stereo not drawn) | -0.147 (inactive) | 0.216 | -0.392 | -1.89 (inactive) | -0.335 (inactive) | -0.23 (inactive)
CCOC(=O)C1=CC[C@@H](c2ccccc2Cl)N(S(=O)(=O)c2ccc(C)cc2)C1 | 0.792 (inactive) | 0.488 | -2.06 | -2.78 (inactive) | -1.55 (inactive) | -1.77 (inactive)
CC(C)C(=C=CC[C@@H](O)c1ccccc1OCCO)C[C@@H](O)c1ccccn1 | 2.26 (inactive) | 0.499 | -1.35 | -4.89 (inactive) | 0.0231 (inactive) | 0.215 (inactive)
COC(=O)C[C@H]1O[C@]2(C(=O)N(Cc3ccccc3)c3ccc(NC(C)=O)cc32)[C@@H](C)[C@@H]1[Si](C)(C)c1ccc(OC)cc1 | 0.337 (inactive) | 0.27 | -3.05 | -3.04 (inactive) | 0.918 (inactive) | 0.536 (inactive)
O=C/C=C/c1ccc(Cl)cc1 | -1.5 (inactive) | -0.314 | 0.364 | 0.168 (inactive) | -0.0674 (inactive) | -0.659 (inactive)
CN1C=C(C(=O)OCCS(C)(=O)=O)C(C(=O)OCCS(C)(=O)=O)=CC(CCCO)=CC1C1CC1 (stereo not drawn) | 1.7 (inactive) | 0.01 | -0.766 | -5.26 (inactive) | -1.31 (inactive) | -0.118 (inactive)
COCCOC(=O)N1C(=O)[C@@]2(c3cc(C#CCC(C(=O)OC)C(=O)OC)ccc31)[C@H](c1ccc(O)cc1)N1[C@H](c3ccccc3)[C@H](c3ccccc3)OC(=O)[C@H]1[C@@H]2C(N)=O | 1.39 (inactive) | 0.619 | -0.486 | -3.8 (inactive) | 0.676 (inactive) | 0.98 (inactive)
CC(C)C(=C=CC[C@H](O)c1ccccc1OCCO)C[C@H](O)c1ccccn1 | 0.241 (inactive) | 0.0067 | -1.41 | -4.79 (inactive) | 0.293 (inactive) | 0.546 (inactive)
COCCCNC(=O)[C@@]1(c2ccc([N+](=O)[O-])cc2)CC(=O)N(CC23CC4CC(CC(C4)C2)C3)[C@@H]1c1ccc(CO)cc1 | 0.0335 (inactive) | 0.697 | -0.0493 | -5.17 (inactive) | -0.687 (inactive) | -0.404 (inactive)
C=C(CCCC)C(=O)CC[C@H](OC(=O)c1cccnc1)c1cccc(OCCO)c1 | 0.179 (inactive) | 0.143 | -3.03 | -4.56 (inactive) | -0.296 (inactive) | -0.249 (inactive)
CCCCC(O)C1C=CC2C(=O)N(C3CCCCC3)C(=O)C2N1Nc1ccc(OC)cc1 (stereo not drawn) | 0.222 (inactive) | 0.808 | -0.265 | -3.58 (inactive) | 0.895 (inactive) | 0.719 (inactive)
COCCOC(=O)N1C(=O)[C@@]2(c3ccccc31)[C@H](C(=O)NC[C@H](O)c1ccccc1)[C@H]1C(=O)O[C@H](c3ccccc3)[C@H](c3ccccc3)N1[C@@H]2c1ccc(OCCO)cc1 | 0.868 (inactive) | 0.645 | -2.02 | -4.33 (inactive) | -0.293 (inactive) | -0.262 (inactive)
O=C(O)[C@@]1(Cc2ccccc2)N=C(c2ccc(OCCCO)cc2)O[C@H]1c1ccccc1 | 0.213 (inactive) | 0.427 | 0.653 | -5.03 (inactive) | -0.294 (inactive) | -0.224 (inactive)
CC(C)N1C(=O)c2ccccc2[C@@H](C(=O)NCCCN(C)C)[C@@H]1c1ccc(CO)cc1 | -0.361 (inactive) | -0.428 | -1.26 | -2.54 (inactive) | -0.0028 (inactive) | -0.321 (inactive)
COc1ccc(CCN2C(=O)[C@@]3(Cc4ccccc42)c2ccccc2C(=O)N(Cc2ccccc2Cl)[C@H]3c2ccc(CO)cc2)cc1 | -0.227 (inactive) | 0.285 | -1.37 | -0.482 (inactive) | -0.214 (inactive) | -0.322 (inactive)
CCOc1cc(C(O)C2C=CC3C(=O)N(c4ccccc4)C(=O)C3N2Nc2ccc([N+](=O)[O-])cc2)ccc1O (stereo not drawn) | -0.394 (inactive) | 0.546 | -1.76 | -5.51 (inactive) | 0.555 (inactive) | -0.452 (inactive)
[N-]=[N+]=NCc1ccccc1[C@@H]1OC(c2ccc(OCCCO)cc2)=N[C@]1(Cc1ccccc1)C(=O)N1CCCCC1 | 0.34 (inactive) | 0.654 | -2.23 | -3.35 (inactive) | -0.837 (inactive) | -0.726 (inactive)
